Compounds with a hit are over-represented: about 3.4% of the library has one in this group of screens.
HSF1 inhib: HSF1 inhibitors in luciferase reporter cells, primary screen, cell-based, NIH3T3, luminescence; 300,000 tested, 0.77% active; AID 2098, 2009; activity change, negative = inhibition, % at 7.5 µM (by protocol); NIH3T3-HGL HSE-luciferase, MG132-induced, luminescence 8 h; active compounds read low;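 active means more than half of replicate wells show activity change below -50%, luminescence cut by over half; inconclusive means some wells, but at most half, below -50%; inactive means no replicate well below -50%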;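 further: luciferase reports HSF-1 transcriptional activity via heat shock element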
Vif imaging: HIV Vif self-association inhibitors, primary screen, imaging, HEK293T, single point; HEK293T cells, Vif self-association by quenched fluorescence, 24 h; inhibition, % at 7.49 µM; 340,000 tested, 0.35% active; AID 602346, 2012; in the data active means inhibition above about 50%, passing the limit was not always enough; inconclusive means no clear call, values can overlap the other calls; inactive means below about 31%
HSF1 activator: HSF-1 activators, primary screen, NIH3T3-HGL cells, MG132 stress, luminescence, single point; NIH3T3-HGL HSF-1 luciferase reporter, 8 h; 100% = twice DMSO control signal; activation, % at 9 µM; 300,000 tested, 1.7% active;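 active means mean replicate activation of at least 50% with a set share of replicates each reaching 50%; inconclusive means only one of those two conditions met; inactive means mean below 50% and too few replicates reaching it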
esBAF inh: Bmi1 luciferase reporter increase in mESCs, primary screen, esBAF inhibitor project, mouse ES cells, Bmi1 luciferase knock-in, single point; 24 h; 100% = twice the neutral-well signal; reporter increase, % at 12.5 µM; 350,000 tested, 2% active; in the data active means activation above about 40%; inconclusive means no clear call, values can overlap the other calls;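 further: a rise in the Bmi1 reporter signal indicates esBAF inhibition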
Numbers stand for hits; 0 = inactive; ? = inconclusive; - = no result shown.

SMILES	HSF1 inhib	Vif imaging	HSF1 activator	esBAF inh
CC(C)OC(=O)Cn1c(=O)oc2ccccc21	-52	0	0	0
CC(NCC(=O)NCCc1ccc(S(N)(=O)=O)cc1)c1ccc(F)cc1 (stereo unspecified)	0	0	52	0
O=C(Nc1ccc(Br)cc1)c1cc2ccccn2n1	0	0	70.6	-
Cc1ccc(S[C@@H](CCN2CC[C@H](C)CCC2=O)c2ccccc2)cc1	0	0	0	0
CN1CCN(C(=O)c2cc([N+](=O)[O-])cc([N+](=O)[O-])c2)CC1	-64.1	0	0	0
CCCc1cc(C(=O)Nc2cc(C)ccc2O)no1	0	0	120	57
C[C@H](CO)N1C[C@H](C)[C@@H](CN(C)C(=O)Nc2ccccc2)Oc2ccc(NS(=O)(=O)c3cccs3)cc2CC1=O	-	-	-	0
COc1ccccc1NC(=O)C(=O)NCCC1CCCCN1S(=O)(=O)c1ccccc1 (stereo unspecified)	0	0	0	0
C[C@@H]1CCCCO[C@@H](CN(C)CC2CC2)[C@H](C)CN([C@H](C)CO)C(=O)c2cc(NC(=O)Nc3cccc4ccccc34)ccc2O1	-	-	-	0
COCc1nc(-c2ccc(-c3ccc(C)cc3)nc2OC)no1	0	0	0	42.7
COc1ccc(C(=O)CSc2nccn2C)cc1	0	0	0	42.2
Cc1ccc(Sc2nc(C)c([N+](=O)[O-])c(C)c2C#N)cc1	0	0	0	0
COc1ccc(S(=O)(=O)N(C)C[C@H]2Oc3ccc(NS(=O)(=O)c4cccs4)cc3CC(=O)N([C@H](C)CO)C[C@@H]2C)cc1	-	-	-	0
CCOC(=O)C(C(=O)OCC)c1cc(Br)c2noc3c2c1C(=O)c1ccccc1-3	0	0	52	-
Nc1nc(CSc2ncccn2)nc(Nc2ccccc2)n1	0	0	0	0
CN(C)c1ccc(Nc2ncnc3ccc(Br)cc23)cc1	-53	0	0	0
c1ccc(-c2cc3ccccc3cn2)cc1	-	0	-	62
Cc1ccc(S(=O)(=O)N(C)C[C@H]2Oc3ccc(NC(=O)CCN4CCOCC4)cc3C(=O)N([C@@H](C)CO)C[C@@H]2C)cc1	-	-	-	0
C[C@@H]1CN([C@H](C)CO)C(=O)Cc2cc(N(C)C)ccc2O[C@@H]1CN(C)S(=O)(=O)c1cccs1	-	-	-	0
CCS(=O)(=O)Nc1ccc2c(c1)C(=O)N(C)C[C@H](OC)[C@@H](C)CN(C(=O)NC(C)C)[C@H](C)CO2	-	-	-	0
Nc1cccc2c1C(=O)N(C(=O)/C=C/c1cccc(F)c1)C2=O	0	0	0	0
COc1ccc(CC(=O)NCC(=O)Nc2ccccc2Br)cc1	0	0	56	0
COC(=O)c1c(-c2ccc(SC)cc2)sc2ccccc12	-	0	-	70
COC(=O)c1c(-c2ccc(OC)cc2)sc2ccc(N3CCOCC3)cc12	-	0	-	42
CN(NC1OC(=O)c2ccccc21)c1ccc(C(F)(F)F)cc1[N+](=O)[O-] (stereo unspecified)	-59	0	0	-
SMILES	HSF1 inhib	Vif imaging	HSF1 activator	esBAF inh
CO[C@H]1CN(C)C(=O)c2ccc(NC(=O)c3cc(C)on3)cc2OC[C@@H](C)N(C)C[C@H]1C	-	-	-	0
COc1ccc(OCCOC(=O)c2cccs2)cc1	0	0	63.5	49.6
COc1ccc(S(=O)(=O)N(C)C[C@H]2Oc3ccc(N(C)C)cc3CC(=O)N([C@H](C)CO)C[C@@H]2C)cc1	-	-	-	0
CCOC(=O)c1ccc2[nH]c(C)c(C)c2c1	0	0	0	59
Nc1ccc(-c2nc3ccccc3[nH]2)cc1	0	0	0	0
COc1ccc(NC(=O)Nc2ccc3c(c2)C(=O)N([C@@H](C)CO)C[C@H](C)[C@@H](CN(C)C(=O)Nc2ccc(F)cc2)OCCCC[C@H](C)O3)cc1	-	-	-	0
Cn1cccc1-c1cc(C(=O)N/N=C/c2ccc(F)cc2)[nH]n1	0	0	0	0
O=C(c1ccc(COc2ccc(Cl)cc2)cc1)N1CCCCC1	0	0	54	0
CCC(=O)N1CC[C@@H]2[C@@H](CO)Nc3ccc(-c4ccc(C(=O)N(C)C)cc4)cc3[C@@H]21	-	-	-	0
Cc1nc(CSc2ccc(Cl)cc2)cs1	0	0	51.0	0
COc1ccccc1C(=O)Nc1ccc2c(c1)OC[C@H](C)N(CC1CC1)C[C@@H](C)[C@H](OC)CN(C)C2=O	-	-	-	0
Cn1c(/C(C#N)=C(\O)c2cc(Cl)sc2Cl)nc2ccccc21	0	0	0	0
CN(C)CCCN(C(=O)c1ccco1)c1nc(-c2ccc(Cl)cc2)cs1	0	?	0	0
Cc1noc(C)c1NC(=O)Nc1ccc2c(c1)C(=O)N([C@@H](C)CO)C[C@@H](C)[C@@H](CN(C)Cc1ccc(Oc3ccccc3)cc1)O2	-	-	-	0
OC[C@@H]1[C@@H](c2ccc(C#CC3CCCC3)cc2)[C@@H]2CN(CCC(F)(F)F)CCCCN12	-	-	-	0
CN1C(=O)c2cc(NC(=O)c3ccccc3)ccc2OC[C@@H]2O[C@@H](CC(=O)NCC3CC3)CC[C@H]21	-	-	-	0
CO[C@@H]1CN(C)C(=O)c2cc(NC(=O)Nc3cc(F)ccc3F)ccc2OC[C@@H](C)N(C(=O)c2ccccn2)C[C@H]1C	-	-	-	0
CC(C)CC#Cc1cnc2c(c1)C(=O)N([C@H](C)CO)C[C@H](C)[C@@H](CN(C)C(=O)c1ccc(F)cc1)O2	-	-	-	0
COc1ccc(CNCC(O)COc2ccc(C(C)(C)c3ccccc3)cc2)cc1 (stereo unspecified)	0	0	194	-
O=C(C[C@H]1C[C@@H]2c3cc(NC(=O)CC4CC4)ccc3O[C@@H]2[C@H](CO)O1)NCCN1CCCCC1	-	-	-	0
COc1ccc(Cn2c(-c3ccc(Br)cc3)c[n+]3ccccc23)cc1	0	0	62.4	0
Cc1ccc(-n2[nH]c(C)c(/C=C3/C=Nc4ccccc43)c2=O)cc1C	0	0	0	53.8
CCOC(=O)c1ccc(CSc2nnc(N)s2)cc1	0	0	0	48
CC(C)OC(=O)/C(=C\c1ccc2c(c1)c1ccccc1n2C)NC(=O)c1ccccc1	0	-	0	76
O=C(C[C@H]1CC[C@H]2[C@@H](COC[C@@H](O)CN2S(=O)(=O)c2ccccc2Cl)O1)NCc1ccccc1Cl	-	-	-	0
SMILES	HSF1 inhib	Vif imaging	HSF1 activator	esBAF inh
COc1ccccc1C#Cc1ccc2c(c1)O[C@@H](CN(C)C(C)=O)[C@H](C)CN([C@H](C)CO)S2(=O)=O	-	-	-	0
Cc1cc(C(=O)COc2ncnc3sccc23)c(C)n1C	0	-	0	55.1
CNC[C@@H]1OCCCC[C@H](C)Oc2ccc(NC(=O)Nc3ccc4c(c3)OCO4)cc2C(=O)N([C@@H](C)CO)C[C@@H]1C	-	-	-	0
O=c1cc(-c2ccccc2)oc2ccccc12	-	0	-	56.0
COc1ccc(Nc2nnc(Cc3ccncc3)c3ccccc23)c(OC)c1	0	0	0	52
C[C@@H]1CN([C@@H](C)CO)C(=O)CCCn2cc(nn2)CO[C@@H]1CN(C)C(=O)Oc1ccccc1	-	-	-	0
COc1ccc(NC(=O)c2ccc3c(c2)N(C)CCS3)cc1	0	0	0	85.3
COc1ccc(C(=O)N[C@H](C(=O)Nc2nc3c(s2)CCCC3)C(C)C)cc1	0	0	0	65
O=C(Cc1cccs1)Nc1cccc(-c2nc3cc4ccccc4cc3[nH]2)c1	0	0	74	-
Cc1ccccc1C(=O)Oc1ccc(Sc2ccc(O)cc2)cc1	0	0	0	0
C[C@@H]1CCCCO[C@H](CN(C)C(=O)Nc2ccc3c(c2)OCO3)[C@@H](C)CN([C@@H](C)CO)C(=O)c2cc(NC(=O)c3ccccc3)ccc2O1	-	-	-	0

Assay outcomes from PubChem BioAssay.
